The values that follow come from PubChem BioAssay (NCATS).

The structures appear in SMILES notation. Unmarked numbers belong to inactive results. Records with an inconclusive call do not appear. Activity calls are given as the source filed them. The call rests on the fitted dose curve; in most records, active means well fitted curve in the direction sought with a large enough effect; inconclusive means small, poorly fitted or top-dose-only effect, or another doubt; inactive means no such curve, though single readings can be large; an effect the other way counts as inactive or inconclusive.

Experiment [1] has as its target Ubiquitin carboxyl-terminal hydrolase 1 (Homo sapiens) (UniProt O94782). The experiment is described as follows: Inhibitors of USP1/UAF1: Pilot qHTS (AID 504865). Further: nearly all actives have a fitted effect of over 35% in size. Further: potency means the concentration at half of the fitted maximal effect. Put shortly:
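1nM USP1/UAF1 + cpd, 15 min RT; start w/ Ub-Rho 150nM final; kinetic FL 480/540 nm, 6 reads q60 s. Buffer 50mM HEPES pH 7.8, 0.5mM EDTA, 1mM TCEP, 0.01% Tween-20, 0.1 mg/ml BSA.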

The nature of experiment [2]: qHTS profiling for inhibitors of Plasmodium falciparum proliferation (AID 504749).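 Further: 0% = DMSO vehicle and full inhibition = artemisinin control; nearly all actives have a fitted effect of over 60% in size.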 The conditions noted are these: P. falciparum in erythrocytes, SYBR Green DNA, 72 h, at 28.7 µM (top of the series). Put shortly: (§1)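 In a 72 h erythrocytic culture (37 C, humidified, 5% CO2) at 2.5% hematocrit and 0.3% starting parasitemia, compounds were tested; SYBR Green I in detergent lysis buffer stained parasite DNA overnight.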

The next experiment relates to AA1029. The description is as above. The conditions noted are these: P. falciparum in erythrocytes, SYBR Green DNA, 72 h; series mostly up to 28.7 µM. Put shortly:
as §1

The next experiment relates to ATS189. The description is as above. The conditions noted are these: P. falciparum in erythrocytes, SYBR Green DNA, 72 h; series mostly up to 28.7 µM. Put shortly:
as §1

A further experiment concerns CP185. Described as above. The conditions noted are these: P. falciparum in erythrocytes, SYBR Green DNA, 72 h; series mostly up to 28.7 µM. Put shortly: as §1
For another experiment, the system named is CP201. Described as above. The conditions noted are these: P. falciparum in erythrocytes, SYBR Green DNA, 72 h; series mostly up to 28.7 µM. Put shortly:
as §1

Another experiment concerns CP238. The experiment is described as above. The conditions noted are these: P. falciparum in erythrocytes, SYBR Green DNA, 72 h; series mostly up to 28.7 µM. Put shortly:
as §1

The next experiment deals with CP252. The description is as above. The conditions noted are these: P. falciparum in erythrocytes, SYBR Green DNA, 72 h; series mostly up to 28.7 µM. Put shortly: as §1
A further experiment relates to CP265. Described as above. The conditions noted are these: P. falciparum in erythrocytes, SYBR Green DNA, 72 h; series mostly up to 28.7 µM. Put shortly:
as §1

In the next experiment the test system is CP286. The experiment is described as above. The conditions noted are these: P. falciparum in erythrocytes, SYBR Green DNA, 72 h; series mostly up to 28.7 µM. Put shortly: as §1
The subject of a further experiment is CP305. The description is as above. The conditions noted are these: P. falciparum in erythrocytes, SYBR Green DNA, 72 h; series mostly up to 28.7 µM. Put shortly:
as §1

Another experiment concerns CP315. Described as above. The conditions noted are these: P. falciparum in erythrocytes, SYBR Green DNA, 72 h; series mostly up to 28.7 µM. Put shortly: as §1
The next experiment has as its system CP325. Described as above. The conditions noted are these: P. falciparum in erythrocytes, SYBR Green DNA, 72 h; series mostly up to 28.7 µM. Put shortly: as §1
The next experiment has as its system FAB9. The experiment is described as above. The conditions noted are these: P. falciparum in erythrocytes, SYBR Green DNA, 72 h; series mostly up to 28.7 µM. Put shortly:
as §1

The test system of the next experiment is JCK. The experiment is described as above. The conditions noted are these: P. falciparum in erythrocytes, SYBR Green DNA, 72 h; series mostly up to 28.7 µM. Put shortly:
as §1

In experiment [3] the target is Cytochrome P450 3A4 (Homo sapiens) (UniProt P08684). The experiment is described as follows: qHTS Assay for Inhibitors and Substrates of Cytochrome P450 3A4 (AID 884). Further: nearly all actives have a fitted effect of over 50% in size. Further: potency means the concentration at half of the fitted maximal effect. Put shortly:
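Luminescent readout of luciferin produced by CYP3A4 (20 nM) dealkylation of Luciferin-PPXE, 25 uM (its KM). NADPH-driven reaction ran 60 min at RT after 10 min compound preincubation; data scaled to 57 uM ketoconazole as 100% inhibition.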
For orientation: Quantitative high-throughput screening tests each substance at several concentrations.

In experiment [4] the target is DNA dC->dU-editing enzyme APOBEC-3G (Homo sapiens) (UniProt Q9HC16). In words: qHTS for inhibitors of Vif-A3G interactions: Validation (AID 588379). Further: 0% is about no effect. Put shortly:
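Yellow fluorescence (Ex 488, Em 500-530) of Vif-coexpressing HeLa A3G-eYFP cells, scanned by Acumen cytometer, reports blocked A3G degradation. Cells plated at 700/well overnight at 37 deg C before compound addition, then a further overnight compound incubation at 37 deg C.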

Experiment [5] addresses Cytochrome P450 3A4 (Homo sapiens) (UniProt P08684). The experiment is described as follows: qHTS Assay for Activators of Cytochrome P450 3A4 (AID 885). Further: nearly all actives have a fitted effect of over 65% in size. Put shortly: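 Human CYP3A4 dealkylates Luciferin-PPXE to luciferin, which luciferase detection converts to light. Substrate was at its KM (25uM), buffer 200mM KPO4, reaction 60 min at RT.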

Sequence of Ubiquitin carboxyl-terminal hydrolase 1 (Homo sapiens) (O94782 whole entry, looked up): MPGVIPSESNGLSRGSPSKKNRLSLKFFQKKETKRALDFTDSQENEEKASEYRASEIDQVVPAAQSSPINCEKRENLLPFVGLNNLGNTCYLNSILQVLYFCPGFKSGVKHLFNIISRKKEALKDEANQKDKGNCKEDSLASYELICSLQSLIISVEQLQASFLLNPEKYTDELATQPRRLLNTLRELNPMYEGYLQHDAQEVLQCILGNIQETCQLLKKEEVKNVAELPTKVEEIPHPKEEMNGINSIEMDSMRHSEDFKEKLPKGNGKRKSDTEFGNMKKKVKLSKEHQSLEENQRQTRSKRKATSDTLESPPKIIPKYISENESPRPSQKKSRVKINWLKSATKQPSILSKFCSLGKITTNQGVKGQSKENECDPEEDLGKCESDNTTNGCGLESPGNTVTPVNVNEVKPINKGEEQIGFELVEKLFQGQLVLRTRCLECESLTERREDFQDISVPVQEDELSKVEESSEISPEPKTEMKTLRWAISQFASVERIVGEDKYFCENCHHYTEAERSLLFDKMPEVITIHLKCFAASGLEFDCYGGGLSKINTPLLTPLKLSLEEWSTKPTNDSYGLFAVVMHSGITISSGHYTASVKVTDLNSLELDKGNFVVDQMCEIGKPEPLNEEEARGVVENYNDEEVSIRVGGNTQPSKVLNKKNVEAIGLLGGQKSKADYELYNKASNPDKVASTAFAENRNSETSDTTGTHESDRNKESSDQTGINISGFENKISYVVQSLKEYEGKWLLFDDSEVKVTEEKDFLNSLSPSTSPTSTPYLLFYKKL
Sequence of DNA dC->dU-editing enzyme APOBEC-3G (Homo sapiens) (Q9HC16 whole entry, looked up): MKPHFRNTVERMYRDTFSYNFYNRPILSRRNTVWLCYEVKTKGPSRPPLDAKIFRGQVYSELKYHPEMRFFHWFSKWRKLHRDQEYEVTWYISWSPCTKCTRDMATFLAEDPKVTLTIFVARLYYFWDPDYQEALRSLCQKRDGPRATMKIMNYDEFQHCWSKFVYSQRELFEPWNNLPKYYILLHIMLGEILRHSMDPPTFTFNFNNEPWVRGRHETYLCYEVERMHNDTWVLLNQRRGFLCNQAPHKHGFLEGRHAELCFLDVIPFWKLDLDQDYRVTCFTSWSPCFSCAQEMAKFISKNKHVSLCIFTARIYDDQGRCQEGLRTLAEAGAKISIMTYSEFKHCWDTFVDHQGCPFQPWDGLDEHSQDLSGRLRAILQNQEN
Sequence of Cytochrome P450 3A4 (Homo sapiens) (P08684 whole entry, looked up): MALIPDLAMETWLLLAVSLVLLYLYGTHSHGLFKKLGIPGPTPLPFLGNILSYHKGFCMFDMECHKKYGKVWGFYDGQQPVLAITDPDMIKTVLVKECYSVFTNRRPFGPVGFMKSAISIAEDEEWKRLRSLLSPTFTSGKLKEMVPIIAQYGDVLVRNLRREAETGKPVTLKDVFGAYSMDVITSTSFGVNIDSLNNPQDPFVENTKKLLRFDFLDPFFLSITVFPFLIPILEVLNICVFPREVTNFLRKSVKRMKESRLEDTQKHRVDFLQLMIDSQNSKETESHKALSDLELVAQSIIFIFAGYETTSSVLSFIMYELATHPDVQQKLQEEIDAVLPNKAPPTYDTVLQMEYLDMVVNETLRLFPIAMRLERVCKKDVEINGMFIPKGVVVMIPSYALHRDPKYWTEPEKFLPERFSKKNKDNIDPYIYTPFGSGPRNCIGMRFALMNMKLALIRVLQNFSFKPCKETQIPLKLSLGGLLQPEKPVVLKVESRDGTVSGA

Consider `CCC(Oc1ccccc1)C(=O)NC1C(=O)N2C1SC(C)(C)C2C(=O)O` (stereo not drawn), for which the Potency entry (in [1]; with AA1029; in the experiment on ATS189; in the experiment with CP185; in the experiment on CP201; with CP238) was “inactive” in each case. For the same molecule, the Potency result with CP252, with CP265, with CP286, in the experiment with CP305, in the experiment with CP315 and in the experiment with CP325 was “inactive” each time. The Potency result in the experiment with FAB9 and in the experiment with JCK was “inactive” in each case. The activity, negative = inhibition in [2] (parasite line A) was -3.05%; in [2] (parasite line B), 10.5%.

As for `OC[C@H]1O[C@@H](OC[C@H]2O[C@@H](O)[C@H](O)[C@@H](O)[C@@H]2O)[C@H](O)[C@@H](O)[C@@H]1O`, the Potency entry in experiment [3], in experiment [1] and in experiment [4] was “inactive” each time.

As for `CCC1NC(=O)C(NC(=O)c2ncccc2O)C(C)OC(=O)C(c2ccccc2)NC(=O)C2CC(=O)CCN2C(=O)C(Cc2ccccc2)N(C)C(=O)C2CCCN2C1=O` (stereo not drawn), the Potency result (in [1]; in the experiment with AA1029; in the experiment on ATS189; with CP185; in the experiment on CP201; with CP238) was “inactive” in each case. The Potency entry with CP252, in the experiment with CP265, in the experiment with CP286, in the experiment with CP305, in the experiment with CP315 and in the experiment with CP325 was “inactive” throughout. Also, the Potency entry with FAB9 and in the experiment on JCK was “inactive” in each case. For the same molecule, the activity, negative = inhibition in experiment [2] (parasite line A) is -20.9%; in [2] (parasite line B) it was -28.7%.

In the case of `CC1(C)C(/C=C/C=C/C=C/C=C2\N(CCCCS(=O)(=O)O)c3ccc4ccccc4c3C2(C)C)=[N+](CCCCS(=O)(=O)[O-])c2ccc3ccccc3c21`, in [1], the Potency was 31600 nM (active). Further, the activity, negative = inhibition is 2.34% in [2] (parasite line A) and 4.13% in [2] (parasite line B). In addition, the Potency result with AA1029, in the experiment with ATS189, with CP185, in the experiment with CP201, in the experiment with CP238 and in the experiment with CP252 was “inactive” in each case. In addition, the Potency result in the experiment with CP265, in the experiment on CP286, in the experiment with CP305, in the experiment with CP315, in the experiment on CP325 and with FAB9 was “inactive” each time. In addition, in the experiment with JCK, the Potency entry was “inactive”.

Take `COc1ccc(-c2nc3ccc(C4=C(C)CC(=O)NN4)cc3[nH]2)cc1`: the activity, negative = inhibition in experiment [2] (parasite line B) was -13%. Besides, the Potency result with AA1029, with ATS189, in the experiment with CP185, with CP201, in the experiment with CP238 and in the experiment on CP252 was “inactive” throughout. Further, the Potency result with CP265, with CP286, with CP305, in the experiment on CP315, in the experiment on CP325 and in the experiment with FAB9 was “inactive” in each case. The Potency result with JCK is “inactive”.

For the molecule `O=c1cc(-c2ccc(O)cc2)oc2cccc(O)c12`, the Potency in experiment [3] was 794 nM (active). In addition, the Potency result in experiment [5], in experiment [1] and in experiment [4] was “inactive” throughout.

Turning to `CCOC(=O)C(CS)NCCN[C@@H](CS)C(=O)OCC` (stereo partly drawn), the Potency result (in experiment [1]; with AA1029; with ATS189; with CP185; in the experiment on CP201; in the experiment on CP238) was “inactive” in each case. Besides, the Potency entry in the experiment on CP252, in the experiment on CP265, in the experiment with CP286, in the experiment on CP305, in the experiment with CP315 and with CP325 was “inactive” throughout. The Potency result in the experiment with FAB9 and in the experiment on JCK was “inactive” in each case. In addition, the activity, negative = inhibition is -2.53% in experiment [2] (parasite line A) and -3.46% in [2] (parasite line B).

For the molecule `CCC(C)C1NC(=O)C(Cc2ccc(O)cc2)NC(=O)C(N)CSSCC(C(=O)N2CCCC2C(=O)NC(CC(C)C)C(=O)NCC(N)=O)NC(=O)C(CC(N)=O)NC(=O)C(CCC(N)=O)NC1=O` (stereo not drawn), the values for the activity, negative = inhibition in experiment [2] (parasite line A) and in experiment [2] (parasite line B) were 0.779% and 4.79%, respectively. The Potency entry with AA1029, with ATS189, with CP185, in the experiment with CP201, in the experiment with CP238 and in the experiment with CP252 was “inactive” each time. For the same molecule, the Potency result in the experiment with CP265, in the experiment with CP286, with CP305, in the experiment with CP315, in the experiment on CP325 and with FAB9 was “inactive” in each case. Further, the Potency entry in the experiment on JCK was “inactive”.

On to `COc1ccc(-c2oc3cc(OC)ccc3c(=O)c2O)cc1`, for which the Potency entry in experiment [1] and in [4] was “inactive” each time.

For the molecule `Nc1nc2c(c(=O)[nH]1)N=C(CNc1ccc(C(=O)NC(CCC(=O)O)C(=O)O)cc1)CN2` (stereo not drawn), the Potency result in [3], in [1] and in experiment [4] was “inactive” in each case.

As to `COc1ccc(/C=C/C(=O)c2cccs2)cc1OC`, in [3], the Potency was 2510 nM (active). The Potency entry in experiment [5], in experiment [1] and in experiment [4] was “inactive” in each case.

Take `CC(C)C[C@H](NC(=O)[C@@H](Cc1c[nH]c2ccccc12)NC(=O)[C@@H](Cc1ccc(O)cc1)NC(=O)[C@@H](CO)NC(=O)[C@@H](Cc1c[nH]c2ccccc12)NC(=O)C(Cc1cnc[nH]1)NC(=O)C1CCC(=O)N1)C(=O)N[C@@H](CCCN=C(N)N)C(=O)N1CCC[C@@H]1C(=O)NCC(N)=O` (stereo partly drawn): the Potency entry (in experiment [1]; with AA1029; in the experiment on ATS189; with CP185; in the experiment on CP201; in the experiment on CP238) was “inactive” in each case. For the same molecule, the Potency result in the experiment on CP252, with CP265, with CP286, in the experiment with CP305, in the experiment with CP315 and in the experiment with CP325 was “inactive” in each case. In addition, the Potency result in the experiment with FAB9 and with JCK was “inactive” throughout. The activity, negative = inhibition in experiment [2] (parasite line A) is 17.3%; in experiment [2] (parasite line B), 2.16%.

For `C[C@H]1[C@H]2CC[C@H]3C4CC=C5C[C@@H](N(C)C)CC[C@]5(C)C4CC[C@]23CN1C` (stereo partly drawn), the Potency entry in experiment [3], in experiment [1] and in [4] was “inactive” throughout.

As for `CC(=O)OCC1=C(C(=O)O)N2C(=O)C(NC(=O)Cc3ccccc3)C2SC1` (stereo not drawn), the Potency entry (in [1]; in the experiment with AA1029; in the experiment on ATS189; in the experiment with CP185; with CP201; in the experiment with CP238) was “inactive” each time. Further, the Potency result in the experiment with CP252, in the experiment on CP265, in the experiment with CP286, in the experiment on CP305, in the experiment with CP315 and in the experiment with CP325 was “inactive” each time. The Potency result in the experiment on FAB9 and in the experiment on JCK was “inactive” in each case. The activity, negative = inhibition in [2] (parasite line A) was 1.08%; in experiment [2] (parasite line B), 0.234%.

With `CC(=O)OC1CCC2(C)C(=CCC3C2CCC2(C)C3C[C@@H]3O[C@]32C(C)=O)C1` (stereo partly drawn), the Potency entry in experiment [3], in experiment [1] and in experiment [4] was “inactive” each time.

On to `Cn1cc(O)nc1NC(=O)Nc1cccc(Cl)c1`, for which the Potency result (in experiment [1]; in the experiment on AA1029; with ATS189; in the experiment on CP185; in the experiment with CP201; with CP238) was “inactive” each time. The Potency entry with CP252, in the experiment with CP265, with CP286, with CP305, with CP315 and with CP325 was “inactive” each time. In addition, the Potency result in the experiment on FAB9 and with JCK was “inactive” in each case. The activity, negative = inhibition in experiment [2] (parasite line A) is -22.2%; in experiment [2] (parasite line B), -22.3%.
